Measurements as given in PubChem BioAssay AID1159580 (chemical genetic matrix, 2015).
Where “and” joins values, the source holds several entries; their conditions need not be identical. Equal entries are not always repeated. About 2,000 (36%) of roughly 5,500 compounds were called active. About 18% were inconclusive and are not listed. Cut-off read from the data, not from the text of the source: active = normalized growth mostly below about 0.91 (no sharp cut-off); inconclusive = no clear call, values can overlap the other calls; inactive = mostly above about 0.92. This is one part of the list.

Assay: chemical genetic growth profiling, strain panel (AID 1159580);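 note: tested at 20 µM; growth read once vehicle control cultures reached saturation at 30 °C; 1 = growth at the plate median or of vehicle wells; lower values mean less growth of the strain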
Settings: S. cerevisiae deletion strains, growth OD

Measured: normalized growth

CCCCNc1ccc(C(=O)OCCN(C)C)cc1
active: locus YDR137W, strain rgp1, active compounds read low 1.17 [resistant]
inactive: locus YAL013W, strain DEP1, active compounds read low 1.01 | locus YAL021C, strain ccr4, active compounds read low 0.978 | locus YAL026C, strain drs2, active compounds read low 1.02 | locus YAL030W, strain snc1, active compounds read low 0.999 | locus YAL040C, strain CLN3, active compounds read low 0.929 | locus YBL061C, strain skt5, active compounds read low 1.02 | locus YBR009C, strain hhf1, active compounds read low 0.978 | locus YBR021W, strain FUR4, active compounds read low 1.02 | locus YBR023C, strain chs3, active compounds read low 1.01 | locus YBR171W, strain sec66, active compounds read low 1.02 | locus YBR229C, strain ROT2, active compounds read low 1.01 | locus YBR231C, strain swc5, active compounds read low 1 | locus YBR279W, strain paf1, active compounds read low 1.01 | locus YCL011C, strain gbp2, active compounds read low 1.03 | locus YCL016C, strain dcc1, active compounds read low 1.02 | locus YCL029C, strain bik1, active compounds read low 1.01 | locus YCL061C, strain MRC1 (second series), active compounds read low 1.01 | locus YCL069W, strain vba3, active compounds read low 1.01 | locus YCR088W, strain abp1, active compounds read low 1.01 | locus YDL005C, strain med2, active compounds read low 1.01 | locus YDL035C, strain GPR1, active compounds read low 1.01 | locus YDL040C, strain nat1, active compounds read low 1.01 | locus YDL074C, strain BRE1, active compounds read low 1.02 | locus YDL101C, strain DUN1, active compounds read low 1.01 | locus YDL134C, strain PPH21, active compounds read low 1.01 | locus YDL185W, strain tfp1, active compounds read low 1.02 | locus YDL192W, strain arf1, active compounds read low 1.01 | locus YDR001C, strain nth1, active compounds read low 1.01 | locus YDR069C, strain doa4, active compounds read low 0.991 | locus YDR101C, strain arx1, active compounds read low 1.01 | locus YDR150W, strain NUM1, active compounds read low 1.01 | locus YDR159W, strain sac3, active compounds read low 1.01 | locus YDR162C, strain NBP2, active compounds read low 0.998 | locus YDR195W, strain ref2 0.952 | locus YDR297W, strain sur2, active compounds read low 1.02 | locus YDR318W, strain mcm21, active compounds read low 1.02 | locus YDR334W, strain swr1, active compounds read low 1.04 | locus YDR335W, strain msn5, active compounds read low 1.04 | locus YDR363W, strain ESC2, active compounds read low 1.01 | locus YDR388W, active compounds read low 1.02 | locus YDR392W, strain spt3, active compounds read low 1.09 | locus YDR502C, strain sam2, active compounds read low 1 | locus YEL003W, strain gim4, active compounds read low 1.01 | locus YEL037C, strain rad23, active compounds read low 1.02 | locus YEL061C, strain CIN8 (second series), active compounds read low 1.02 | locus YEL061C, strain CIN8, active compounds read low 1.01 | locus YER002W, strain NOP16, active compounds read low 0.995 | locus YER015W, strain faa2, active compounds read low 1.01 | locus YER016W, strain bim1, active compounds read low 1.02 | locus YER110C, active compounds read low 1.02 | locus YER111C, strain swi4, active compounds read low 1.01 | locus YER155C, strain BEM2 (second series), active compounds read low 0.95 | locus YER155C, strain BEM2, active compounds read low 0.999 | locus YER167W, strain BCK2, active compounds read low 1.01 | locus YFR010W, strain ubp6, active compounds read low 0.991 | locus YGL078C, strain dbp3, active compounds read low 1.02 | locus YGL086W, strain mad1, active compounds read low 0.997 | locus YGL167C, strain pmr1, active compounds read low 1.01 | locus YGL173C, strain kem1, active compounds read low 1 | locus YGL227W, strain vid30, active compounds read low 1.01 | locus YGL240W, strain doc1, active compounds read low 1.01 | locus YGL248W, strain PDE1, active compounds read low 0.998 | locus YGL253W, strain hxk2, active compounds read low 1.03 | locus YGR078C, strain PAC10, active compounds read low 1.01 | locus YGR135W, strain pre9, active compounds read low 1 | locus YGR229C, strain SMI1, active compounds read low 1.03 | locus YGR252W, strain gcn5, active compounds read low 0.915 | locus YHR013C, strain ard1, active compounds read low 0.993 | locus YHR027C, strain rpn1, active compounds read low 1.01 | locus YHR030C, strain SLT2, active compounds read low 1.01 and 0.96 | locus YHR079C, strain IRE1 (second series), active compounds read low 1.02 | locus YHR079C, strain IRE1, active compounds read low 0.977 | locus YHR094C, strain hxt1, active compounds read low 1.02 | locus YHR129C, strain ARP1, active compounds read low 1 | locus YHR142W, strain chs7, active compounds read low 1.06 | locus YHR200W, strain rpn10, active compounds read low 1.02 | locus YIL066C, strain RNR3, active compounds read low 1.01 | locus YIL073C, strain SPO22, active compounds read low 1.04 | locus YIL125W, strain kgd1, active compounds read low 1.02 | locus YIR030C, strain dcg1, active compounds read low 1.02 | locus YJL092W, strain hpr5, active compounds read low 1.02 | locus YJL095W, strain BCK1 (second series), active compounds read low 1.02 | locus YJL095W, strain BCK1, active compounds read low 0.991 and 0.961 | locus YJL115W, strain asf1, active compounds read low 1.03 | locus YJL129C, strain trk1, active compounds read low 1.01 | locus YJL134W, strain LCB3, active compounds read low 1 | locus YJL154C, strain vps35, active compounds read low 1.01 | locus YJL164C, strain tpk1, active compounds read low 0.996 | locus YJL166W, strain qcr8, active compounds read low 1.02 | locus YJL168C, strain set2, active compounds read low 1.02 | locus YJL187C, strain SWE1 (second series), active compounds read low 1.01 | locus YJR043C, strain POL32, active compounds read low 1.02 | locus YJR066W, strain TOR1, active compounds read low 0.926
